Test results published in PubChem BioAssay AID624483 (NMMLSC, 2012).
Hit rate of the full screen: of about 360,000 compounds, about 11,000 (3.1%) were called active. Another 2% or so got no clear call; they are omitted. Rule as the data show it: active = fluorescence intensity above about 16000; inconclusive = no clear call, values can overlap the other calls; inactive = below that. Only a selection was taken, and actives are over-represented in it overall.

Assay: counter-screen for toxin protease inhibitors: compound fluorescence, primary screen, artefact control for toxin protease inhibitor project, biochemical, multiplex microsphere, HTS (AID 624483)
Details: compound autofluorescence counterscreen, microsphere flow cytometry; stronger effect = higher value

SMILES	fluorescence intensity
COCOc1cccc(CN2CCC(C)(Oc3ccc(SC)cc3)C2)c1 (configuration not stated)	3010 (inactive)
CCOC(=O)C1CCN(C(=O)Cn2cc(C#N)c3ccccc32)CC1	3760 (inactive)
O=S(=O)(NC1CCCCC1N1CCCCC1)c1ccc(Cl)cc1 (configuration not stated)	5790 (inactive)
CCN(CC)c1ccc(NC(=O)CCc2nnc3ccc(N4CCCCC4)nn23)c(C)c1	4470 (inactive)
COc1cccc(C2/C(=C(/O)c3ccc(F)cc3)C(=O)C(=O)N2CCN(C)C)c1 (configuration not stated)	4550 (inactive)
Cn1c(=O)[nH]c(=O)c2c1nc(N(CCO)Cc1ccccc1)n2Cc1ccccc1Cl	19800 (active)
O=C(C1CC(=O)N(C2CCCC2)C1)N1CCC2(CC1)OCCO2 (configuration not stated)	21300 (active)
Fc1ccc(-n2c(Cc3ccccc3)nnc2SCc2nc(-c3ccc(Cl)cc3)no2)cc1	25000 (active)
CCCCOc1ccc(CSC(=N)N)cc1[N+](=O)[O-]	2600 (inactive)
CCN(c1ccccc1)S(=O)(=O)c1ccc(N)cc1	5250 (inactive)
CCN(CC)C(=O)C1=C(C)N(Cc2ccc(C(C)(C)C)cc2)C(=O)C(CC(=O)NCc2cccc3ccccc23)C1 (configuration not stated)	3960 (inactive)
CCn1c(SCC(=O)NC2CC2)nnc1-c1ccncc1	4270 (inactive)
O=C(COC(=O)c1ccc[nH]c1=O)Nc1ccc2c(c1)OC(F)(F)O2	5560 (inactive)
CC1Cc2ccccc2N1C(=O)CSc1nc2ccccc2o1 (configuration not stated)	16300 (active)
CC(C)NC(=O)N1Cc2cc(C(=O)NCC(F)(F)F)nc(-c3cccc(-c4cc5ccccc5o4)c3)c2[C@@H]1CCO	6410 (inactive)
CC1(C(=O)NS(=O)(=O)c2ccccc2)CCN1C(=O)C/C=C/c1ccccc1 (configuration not stated)	3600 (inactive)
Cc1ccc(CNC(=O)c2ccc3c(c2)S(=O)(=O)c2ccccc2C3=O)cc1	3750 (inactive)
Cn1c(Nc2ccc(F)cc2)nc2cc(-c3ccsc3)sc2c1=O	3640 (inactive)
Cn1cccc1Cc1nnc(SCC(=O)NCCc2ccccc2)n1-c1ccc(F)cc1	5310 (inactive)
CCCOc1ccc(F)cc1-c1cc(C(=O)NCc2ccc(F)cc2)[nH]n1	3970 (inactive)
Oc1ccc2ccc3cccc[n+]3c2c1	4220 (inactive)

SMILES	fluorescence intensity
O=C(COC(=O)c1ccccc1C(=O)c1ccccc1)c1ccco1	23700 (active)
O=c1c(-c2ccc(Cl)cc2)[n+]([O-])c2ccccc2n1OCc1nc2ccccc2[nH]1	4300 (inactive)
CC1CCC(NC(=O)c2ccc(N3CCCC3=O)cc2)CC1 (configuration not stated)	21800 (active)
CN(Cc1ccccc1)C(=O)C(=O)c1cn(CC(=O)N2CCCC2)c2ccccc12	5870 (inactive)
O=C(C1CC(=O)N(C2CCCC2)C1)N1CCN(c2cccc(C(F)(F)F)c2)CC1 (configuration not stated)	5860 (inactive)
Fc1cccc(Cc2c(-c3ccc(Cl)cc3)nc3ccc(Cl)cn23)c1	8180 (inactive)
COc1ccc(C)cc1S(=O)(=O)NCCc1ccccc1	11800 (inactive)
CC(NC(=O)CN(C)S(=O)(=O)c1ccc(F)cc1)C1CC2CCC1C2 (configuration not stated)	3360 (inactive)
CCOC(=O)C1CCN(C(=O)Nc2ccc(Cl)cc2)CC1	2770 (inactive)
O=C(CSc1nnc2scc(-c3ccc(F)cc3)n12)NCc1ccco1	7830 (inactive)
CCOC(=O)C1=CC[C@@H](c2ccccc2)N(S(=O)(=O)c2ccc(C)cc2)[C@H]1c1ccc(CC)cc1	5350 (inactive)
O=C(Cc1ccc(-n2c(=O)c3sccc3n(Cc3ccc(F)cc3)c2=O)cc1)NCc1ccco1	5860 (inactive)
Cc1ccc(S(=O)(=O)NCCC(=O)NCc2ccc(Cl)cc2)cc1C	4140 (inactive)
CCOC(=O)C1CCN(S(=O)(=O)c2cc(F)ccc2OC)CC1	4720 (inactive)
Cc1cccc(CNC(=O)c2sc(=O)n(Cc3ccccc3C)c2C)c1	4210 (inactive)
CCOC(=O)c1c(C)[nH]c(C(=O)OCC(=O)N2CCCC2=O)c1C	6230 (inactive)
COc1cc(CO)c(C2(CO)CCCC2)cc1OC	2910 (inactive)
CN1CCN(C(=O)c2ccc(NC(=O)c3ccc(Br)o3)cc2)CC1	5550 (inactive)
COc1ccc(C(C#N)N2N=C(C)CC2(C)C)cc1 (configuration not stated)	4130 (inactive)
CCOc1ccc(Cl)cc1-c1cc(C(=O)NCc2cccs2)[nH]n1	3900 (inactive)
CCCCOCCCNC(=O)C[C@@H]1C[C@@]2(C(=O)OC)CCCCC=C2N(CCC2=CCCCC2)C1=O	6000 (inactive)

SMILES	fluorescence intensity
COc1cccc(OCCOc2cccc(/C=N/n3cnnc3)c2)c1	23900 (active)
C/C(=N/NC(=O)CCc1ccccc1)c1ccco1	2010 (inactive)
C=CCC[C@H](CCCCC)OC(=O)/C=C/[C@H](O)[C@@H](O)C[C@@H](O)CC=C	4110 (inactive)
Cn1nc(C(F)(F)F)c(C(=O)Nc2cccc(C(F)(F)F)c2)c1SCc1ccc(Cl)cc1	18600 (active)
COc1ccc(C(=O)N2CCCCC2c2cc(C(=O)Nc3ccc(F)c(Cl)c3)no2)cc1 (configuration not stated)	3750 (inactive)
CCOC(=O)C1CCN(Cc2ccc(-c3ccccc3)cc2)CC1	3660 (inactive)
O=C(c1cccs1)N1CCCC(c2nc(-c3ccc(F)cc3)no2)C1 (configuration not stated)	11100 (inactive)
O=C(c1cc2nc(-c3ccccc3)cc(-c3ccccc3)n2n1)N1CCC2(CC1)OCCO2	2800 (inactive)
CC1(Oc2ccc(Cl)cc2)CCN(Cc2csc3ccccc23)C1 (configuration not stated)	3910 (inactive)
O=C(O)C(c1cccs1)C1(O)CCCCC1 (configuration not stated)	3860 (inactive)
COc1ccc(C(=O)OCC(=O)NC(=O)CCSc2ccccc2)cc1	2520 (inactive)
Cc1cccc2sc(N(CCCN(C)C)C(=O)CCS(=O)(=O)c3ccccc3)nc12	32000 (active)
COCCn1c(SCC(=O)Nc2cc(Cl)ccc2OC)nc2c(c1=O)SC(C)C2 (configuration not stated)	4110 (inactive)
O=C(CSCc1ccccc1)Nc1ccccc1	3440 (inactive)
COc1ccc(C)cc1S(=O)(=O)Nc1cccc(Cl)c1Cl	2450 (inactive)
Cc1cc(NC(=O)CSc2ncc(C(F)(F)F)cc2Cl)no1	3110 (inactive)
Cc1ccc(C)c(C(O)c2ncc(-c3cccc4ccccc34)[nH]2)c1 (configuration not stated)	3640 (inactive)
COc1ccc(N2CCN(C(c3cc4ccc(C)cc4[nH]c3=O)c3nnnn3C3CCCC3)CC2)cc1 (configuration not stated)	24400 (active)
O=C1NC2(CCCCC2)N=C1c1ccccc1	24900 (active)
CC(C)(C)C1CCC(=O)N2CCC[C@]2(c2ccccc2)C1 (some centres not stated)	5900 (inactive)
